MITF primary: MITF inhibitors, primary screen, biochemical, AlphaScreen, human; inhibition, % at 2.6 µM; hit rate 0.91% among 650,000; AlphaScreen MITF homodimerization, bead proximity signal; in the data active = inhibition above about 50%;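 note: 0% = vehicle wells with protein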
FBW7 act: FBW7 E3 ligase activators, primary screen, biochemical, AlphaScreen, human; AID 1259310, 2017; normalized activity (activation), % at 26.1 µM; AlphaScreen FBW7–phospho-cyclin E peptide binding, activator screen; hit rate 0.13% among 650,000; F-box/WD repeat-containing protein 7 (Homo sapiens), Q969H0; in the data active = normalized activity above about 1.9%;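 note: purified mutant Fbw7 with reduced substrate affinity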
GPR151 activ: activators of human GPR151, primary screen, cell-based, PathHunter beta-arrestin, luminescence. G-protein coupled receptor 151 (Homo sapiens), Q8TDV0. PathHunter beta-arrestin GPR151 cells. activation, % at 11.2 µM. hit rate 1% among 650,000; in the data active = activation above about 4.9%;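 note: 0% = median of compound wells and 100% = cells with positive control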
Target sequence (Q8TDV0 whole entry, looked up): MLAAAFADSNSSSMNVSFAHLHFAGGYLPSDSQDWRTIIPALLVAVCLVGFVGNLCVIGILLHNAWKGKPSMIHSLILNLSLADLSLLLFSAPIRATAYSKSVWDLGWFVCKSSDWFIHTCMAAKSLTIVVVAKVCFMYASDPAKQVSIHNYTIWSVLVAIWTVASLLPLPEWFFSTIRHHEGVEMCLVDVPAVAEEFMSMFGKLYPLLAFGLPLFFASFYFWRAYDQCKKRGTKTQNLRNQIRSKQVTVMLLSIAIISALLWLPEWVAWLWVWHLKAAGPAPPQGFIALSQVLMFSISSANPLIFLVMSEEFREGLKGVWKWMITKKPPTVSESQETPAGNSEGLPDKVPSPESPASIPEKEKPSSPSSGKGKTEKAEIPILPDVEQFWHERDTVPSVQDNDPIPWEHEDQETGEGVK
TEAD-YAP inh: TEAD-YAP interaction inhibition, primary screen, TEAD-YAP interaction inhibitor project, luminescence, HEK-TIYL cells | hit rate 1.4% among 640,000 | inhibition, % at 9.12 µM | AID 1259422, 2018 | TEAD-Gal4/YAP UAS-luciferase luminescence; in the data active = inhibition above about 32%;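 note: 0% = median of test compound wells and 100% = reference inhibitor wells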
Starred values were filed as active, the others as inactive. A selection: hits, their analogues and other compounds. The true share with any hit is near 3.4%.

What do the screens show for `CN(C)c1ccc(/C=N/Nc2cn[nH]c(=O)n2)cc1`?
MITF primary: 13; FBW7 act: -1; GPR151 activ: -6; TEAD-YAP inh: 81*

Results for O=C(NCCn1cc(SCC(=O)N2CCOCC2)c2ccccc21)c1ccc(F)cc1 ?
MITF primary: 1; FBW7 act: 0; GPR151 activ: 1; TEAD-YAP inh: 32*

What do the screens show for `COc1ccc(OC)c(/C=C/c2[nH]c(=O)[nH]c(=O)c2[N+](=O)[O-])c1`?
MITF primary: 3; FBW7 act: 0; GPR151 activ: 2; TEAD-YAP inh: -1

What do the screens show for `CC(C)NCCn1c(-c2ccccc2)cn2c3ccccc3nc12`?
MITF primary: 16; FBW7 act: 0; GPR151 activ: 1; TEAD-YAP inh: -5

How did CC1(C)CC(=O)C2=C(C1)Nc1ccccc1NC2c1ccc(-c2ccccc2)cc1 (stereo not drawn) do in these assays?
MITF primary: -1; FBW7 act: 0; GPR151 activ: 2; TEAD-YAP inh: 21

How did N#CC1=C(SCC(=O)Nc2cccc(Br)c2)NC(=O)CC1c1cccs1 (stereo not drawn) do in these assays?
MITF primary: -16; FBW7 act: 0; GPR151 activ: 0; TEAD-YAP inh: -4

What do the screens show for `COc1ccc(S(=O)(=O)N2CCN(c3cc(-n4ccnc4)ncn3)CC2)c(C)c1C`?
MITF primary: -14; FBW7 act: 0; GPR151 activ: 1; TEAD-YAP inh: 56*

Results for Cc1cccc(-c2nc(C)cc(NCc3cccc(C(F)(F)F)c3)n2)c1 ?
MITF primary: 22; FBW7 act: 1; GPR151 activ: -1; TEAD-YAP inh: -12

How did Cc1ccc(N2C(N)=C(C#N)C(c3ccsc3)C3=C2CCCC3=O)cc1 (stereo not drawn) do in these assays?
MITF primary: -11; FBW7 act: 0; GPR151 activ: 4; TEAD-YAP inh: 2

Results for CC(=O)/C(C(=N)N1CCN(Cc2ccc3c(c2)OCO3)CC1)=C(/C)O ?
MITF primary: 0; FBW7 act: 0; GPR151 activ: 1; TEAD-YAP inh: 8

What do the screens show for `c1ccc2[nH]c(CNc3nc(Nc4ccncn4)nc4c3ncn4-c3ccsc3)nc2c1`?
MITF primary: -1; FBW7 act: 0; GPR151 activ: -2; TEAD-YAP inh: 82*

Results for COc1ccccc1NC(=O)CSc1nc2ccccc2c(=O)n1CCCC(=O)NCc1ccccc1 ?
MITF primary: 2; FBW7 act: 0; GPR151 activ: -1; TEAD-YAP inh: -17

Results for CCOc1ccc(NC(=O)C(=O)NCCCN)cc1 ?
MITF primary: -4; FBW7 act: 0; GPR151 activ: -1; TEAD-YAP inh: 76*

What do the screens show for `CCOc1ccc(S(=O)(=O)Nc2cc([N+](=O)[O-])ccc2OC)cc1`?
MITF primary: 10; FBW7 act: 0; GPR151 activ: 2; TEAD-YAP inh: 51*

What do the screens show for `CC(C(=O)Nc1ccncc1)c1ccc([N+](=O)[O-])cc1` (stereo not drawn)?
MITF primary: 0; FBW7 act: 1; GPR151 activ: 4; TEAD-YAP inh: 33*

Results for COc1cc(C2CC(c3ccc(Cl)cc3)Nc3ncnn32)cc(OC)c1OC (stereo not drawn) ?
MITF primary: 6; FBW7 act: 0; GPR151 activ: 4; TEAD-YAP inh: 54*

What do the screens show for `Oc1ccc(/C=N/NC(=S)N2CCOCC2)cc1`?
MITF primary: 13; FBW7 act: 0; GPR151 activ: -3; TEAD-YAP inh: 50*

How did COc1ccc(CCNc2nc(-c3ccc(N4CCOCC4)nc3)nc3c2ncn3-c2ccsc2)cc1 do in these assays?
MITF primary: -1; FBW7 act: 0; GPR151 activ: 1; TEAD-YAP inh: -1

What do the screens show for `O=C(Nc1ncc(Cc2ccccc2)s1)C1CCCCC1`?
MITF primary: 4; FBW7 act: 0; GPR151 activ: 3; TEAD-YAP inh: -73

What do the screens show for `COc1ccc(-c2cc(=O)c3c(O)cc(O)cc3o2)cc1O`?
MITF primary: 8; FBW7 act: 0; GPR151 activ: -1; TEAD-YAP inh: -48

Results for Nc1nc(-c2cccnc2)nn1C(=O)c1ccc(Cl)cc1 ?
MITF primary: 4; FBW7 act: 0; GPR151 activ: -1; TEAD-YAP inh: -11

Results for Cc1ccc2nc(NCCNC(=O)c3ccncc3)c(C#N)cc2c1 ?
MITF primary: 5; FBW7 act: 0; GPR151 activ: 0; TEAD-YAP inh: 9

How did CC(N)(Cc1ccc(O)c(O)c1)C(=O)O (stereo not drawn) do in these assays?
MITF primary: 56*; FBW7 act: 0; GPR151 activ: 1; TEAD-YAP inh: 0

How did c1cc(-c2ccc3cnc(Nc4ccc(-n5cnc(N6CCOCC6)n5)cc4)nc3c2)[nH]n1 do in these assays?
MITF primary: -6; FBW7 act: 13*; GPR151 activ: 0; TEAD-YAP inh: 11

Results for O=C(Nc1ccc(Cl)cc1Cl)c1c(O)c2ccccc2[nH]c1=O ?
MITF primary: -5; FBW7 act: 0; GPR151 activ: 0; TEAD-YAP inh: 6

How did COc1ccc(N2CCN(c3ncnc4c3cnn4CCNC(=O)c3cccs3)CC2)cc1 do in these assays?
MITF primary: -7; FBW7 act: 0; GPR151 activ: 1; TEAD-YAP inh: 37*

What do the screens show for `COc1cccc(C2=CC(c3ccccc3OC(F)F)n3ncnc3N2)c1` (stereo not drawn)?
MITF primary: 6; FBW7 act: 0; GPR151 activ: -1; TEAD-YAP inh: 52*

Results for CCCOC(=O)c1ccc(NC(=O)c2ccc(C(C)(C)C)cc2)cc1 ?
MITF primary: 11; FBW7 act: 0; GPR151 activ: 0; TEAD-YAP inh: -58

Results for COc1ccc(-c2nc3ccccc3c(=O)n2-c2nc3ccccc3n2C)cc1 ?
MITF primary: -9; FBW7 act: 0; GPR151 activ: 0; TEAD-YAP inh: 88*

How did CCN(CC)CCCOc1ccc([N+](=O)[O-])cc1 do in these assays?
MITF primary: 12; FBW7 act: 1; GPR151 activ: 0; TEAD-YAP inh: 2

How did Cc1ccccc1COc1cccc2ccc(N3CCN(C(=O)c4ccco4)CC3)nc12 do in these assays?
MITF primary: 3; FBW7 act: 0; GPR151 activ: 2; TEAD-YAP inh: 16

What do the screens show for `Cc1nc2ccccn2c1C(=O)NC1CCCc2ccccc21` (stereo not drawn)?
MITF primary: 1; FBW7 act: 0; GPR151 activ: 2; TEAD-YAP inh: 40*

Results for CCCn1c(=NC(=O)C(C)(C)C)c(C(=O)OCC)cc2c(=O)n3ccccc3nc21 ?
MITF primary: -3; FBW7 act: 1; GPR151 activ: 1; TEAD-YAP inh: 7

How did CC(C)Oc1ccc(C(=O)NCCC(=O)O)cc1 do in these assays?
MITF primary: 16; FBW7 act: 0; GPR151 activ: 1; TEAD-YAP inh: -13

What do the screens show for `Nc1nc(NCCCN2CCCC2=O)cc(NCCOc2ccccc2)n1`?
MITF primary: 8; FBW7 act: 0; GPR151 activ: -3; TEAD-YAP inh: 3

Screens from PubChem.
